Screening data: PubChem BioAssay, several laboratories
A selection: hits, their analogues and other compounds. The true share with any hit is near 0.92%.
Mtb hypoxia rep = inhibitors of hypoxia-regulated fluorescent reporter in Mycobacterium tuberculosis; M. tuberculosis hypoxia-regulated fluorescent reporter, fluorescence; fluorescence inhibition, % (concentration not given with the values); 0.1% of 300,000 active; AID 1159583; in the data active = fluorescence inhibition mostly above about 23%, no sharp cut-off; inactive = mostly below about 17%
Mtb UGM inh = inhibitors of M. tuberculosis UDP-galactopyranose mutase; inhibition, % at 10 µM; AID 504406; P9WIQ1; purified UGM, fluorescence polarization probe displacement; 0.06% of 320,000 active; in the data active = inhibition above about 10%, passing the limit was not always enough; inconclusive = no clear call, values can overlap the other calls
Target sequence (P9WIQ1 whole entry, looked up): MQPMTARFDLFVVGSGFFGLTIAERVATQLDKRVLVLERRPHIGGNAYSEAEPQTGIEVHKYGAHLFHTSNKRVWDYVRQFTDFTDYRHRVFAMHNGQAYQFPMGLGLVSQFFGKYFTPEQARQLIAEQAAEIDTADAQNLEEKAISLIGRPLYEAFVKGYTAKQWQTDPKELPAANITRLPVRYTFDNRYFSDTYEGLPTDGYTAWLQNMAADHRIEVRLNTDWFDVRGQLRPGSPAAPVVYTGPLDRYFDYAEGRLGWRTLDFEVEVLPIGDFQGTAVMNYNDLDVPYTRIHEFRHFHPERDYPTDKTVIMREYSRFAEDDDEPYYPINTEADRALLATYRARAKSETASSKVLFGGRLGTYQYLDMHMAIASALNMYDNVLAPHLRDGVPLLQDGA
RecA splice inh = blocks M. tuberculosis RecA intein splicing | 0.75% of 290,000 active | cell-free RecA intein splicing, fluorescence | inhibition, % (no concentration beside the values); in the data active = inhibition above about 30%; inconclusive = no clear call, values can overlap the other calls
Rv3671c protease = inhibits the M. tuberculosis serine protease Rv3671c; AID 2606; 0.048% of 320,000 active; inhibition, % at 5.96 µM; P9WHR9;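 also: extracellular domain of Rv3671c used as enzyme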
Mtb bLac sens = beta-lactam sensitization of Mtb H37Rv | M. tuberculosis H37Rv growth with meropenem, percent inhibition | inhibition, % at 25 µM | 0.27% of 330,000 active; call rule not given here;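 also: growth measured after seven days incubation then overnight dye step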
FadD28 FP inh = blocks FadD28 binding to the bisubstrate probe; fluorescence polarization; inhibition, % at 12.5 µM; 0.22% of 360,000 active; AID 588549; in the data active = inhibition above about 8.5%, passing the limit was not always enough; inconclusive = no clear call, values can overlap the other calls
Rv3671c confirm = Rv3671c protease inhibition, confirmation; inhibition, % at 5.96 µM; 40% of 140 active; shares compounds with Rv3671c protease
Of the large screens only hits and unclear results are named; the others gave an inactive call (follow-up assays come after a bar, where shown). Rule as the data show it, unless noted: active = inhibition above about 38%; inactive = the rest.

Cn1c(=O)c(NCCO)c2c3c(cccc31)C(=O)c1ccccc1-2	Mtb UGM inh 97.6, Rv3671c protease 122.2 (no result: Mtb hypoxia rep) | Rv3671c confirm 131.9
CC(C)Cn1c(N)c(C(=O)COC(=O)c2ccc(O)cc2)c(=O)n(C)c1=O	Rv3671c protease 60.1 | Rv3671c confirm inactive
N#CCC(=O)N/N=C/c1cc([N+](=O)[O-])ccc1N1CCOCC1	none (no result: Mtb hypoxia rep)
COc1ccc(N/C=C(\C(C)=O)c2ccc(OC)c(OC)c2)cc1OC	Rv3671c protease 89.5 | Rv3671c confirm inactive
COc1ccc(-c2c(-c3cc(OC)cc(OC)c3)n(C)c3ccc(Br)cc23)cc1	none (no result: RecA splice inh)
O=C(O)CCc1c(C(=O)O)[nH]c2ccccc12	none
Cc1occc1C(=O)N1CCN(c2ccc([N+](=O)[O-])cc2)CC1	none
CC(=O)c1ccc(S(=O)(=O)Nc2cccc(-c3ccc4nncn4n3)c2)cc1	Rv3671c protease 56.0 | Rv3671c confirm inactive
Cc1ccc(-n2c(Cc3cccs3)nnc2SCC(=O)Nc2ccc(F)c(F)c2)cc1	none
O=C(NCc1ccccc1Br)c1cccc2c1C(=O)c1ccc(N3CCC(Cc4ccccc4)CC3)cc1S2(=O)=O	none (no result: Mtb hypoxia rep, RecA splice inh)
CCOC(=O)c1ccc(NC(=O)C2=C(C)Nc3nc(CCCO)nn3C2c2ccc(OC)cc2)cc1 (stereo not drawn)	none
CCN(CC)c1ccc(C=NNC(=O)c2ccc3nc[nH]c3c2)cc1	none (no result: Mtb UGM inh, RecA splice inh, Rv3671c protease, Mtb bLac sens, FadD28 FP inh)
CC(=O)Oc1ccc2c(c1)Oc1cc(OC(C)=O)ccc1C21OC(=O)c2ccccc21	Mtb UGM inh inconclusive, Rv3671c protease 121.5, FadD28 FP inh 40.7 (no result: RecA splice inh) | Rv3671c confirm 122.5
O=C1c2ccccc2-c2onc3ccc(NCc4ccco4)c1c23	Mtb UGM inh 12.2, Rv3671c protease 106.5, FadD28 FP inh 11.6 | Rv3671c confirm 81.0
CCn1c(CSc2nnc(-c3cccnc3)n2-c2ccccc2C)nc2cc(C(=O)O)ccc21	Rv3671c protease 48.5 (no result: Mtb hypoxia rep, RecA splice inh, FadD28 FP inh) | Rv3671c confirm 63.8
CCOC(=O)C1=C(c2ccccc2)O/C(=C(\C(=O)OC)C(F)(F)F)S1	none
CCN(CC)C1=CC2=CC(=C(C#N)C#N)CCC2CC1 (stereo not drawn)	none
Cc1ncc(CN2CCN(Cc3ccccc3)C(CCO)C2)s1 (stereo not drawn)	none
CCCCNc1c2c3c(cccc3n(C)c1=O)C(=O)c1ccccc1-2	Mtb UGM inh 27.7, Rv3671c protease 42.7 | Rv3671c confirm 57.1
O=C(CSc1nnnn1C1CCCCC1)Nc1ccccc1F	none
COc1cccc2c1C(=O)c1c(O)c3c(c(O)c1C2=O)C[C@](O)(C(C)=O)C[C@H]3O[C@@H]1C[C@@H](N)[C@@H](O)[C@@H](C)O1	Mtb UGM inh 33.4, Rv3671c protease 44.5, FadD28 FP inh 62.0 (no result: Mtb hypoxia rep) | Rv3671c confirm inactive
N#CC(C#N)=C1C=C2C=C(N3CCCCC3)CCC2CC1 (stereo not drawn)	Rv3671c protease 51.1 (no result: RecA splice inh, FadD28 FP inh) | Rv3671c confirm inactive
CCN(CC)C(=S)SCC(=O)NC12CC3CC(CC(C3)C1)C2	Rv3671c protease 150.7 | Rv3671c confirm inactive
O=C1CCCC2=C1C(c1ccc(Cl)cc1)C1C(=O)c3ccccc3C1=N2 (stereo not drawn)	Rv3671c protease 39.8, FadD28 FP inh inconclusive | Rv3671c confirm inactive
CCn1c2ccccc2c2cc(CN3CCN(C(=O)c4ccco4)CC3)ccc21	none (no result: Mtb hypoxia rep)
NC(=O)C(=O)NN=C1C2CC3CC(C2)CC1C3	none
Cn1c(=O)cc2c3c(c(N4CCCCC4)ccc31)C(=O)c1ccccc1-2	Rv3671c protease 51.7, FadD28 FP inh 32.1 | Rv3671c confirm inactive
O=C(N=C1SC2CS(=O)(=O)CC2N1c1c(Cl)cccc1Cl)C1CC1 (stereo not drawn)	none
Cn1c(-c2ccccc2)cc(=O)c2ccccc21	none
CCOC(=O)C1CCCN(C(=O)C2COc3ccccc3O2)C1 (stereo not drawn)	none (no result: Mtb UGM inh, RecA splice inh, Rv3671c protease, Mtb bLac sens)
CCNc1c2c3c(cccc3n(C)c1=O)C(=O)c1ccccc1-2	Mtb UGM inh 21.8, Rv3671c protease 60.2 (no result: FadD28 FP inh) | Rv3671c confirm 53.4
COc1ccc(C(=O)OCC(=O)N2c3ccccc3CC2C)cc1S(=O)(=O)N1CCOCC1 (stereo not drawn)	none (no result: Mtb hypoxia rep, Mtb UGM inh, RecA splice inh, Rv3671c protease, Mtb bLac sens)
O=C(Cn1ncc(Cl)c(Cl)c1=O)c1ccc(Cl)cc1	none
Cn1c(=O)c(NCCc2ccccc2)c2c3c(cccc31)C(=O)c1ccccc1-2	Mtb UGM inh 44.1, Rv3671c protease active, FadD28 FP inh 93.0 | Rv3671c confirm active
Cc1ccc(-c2ccccc2NC(=O)CS(=O)CC(=O)Nc2ccc(C)c(Cl)c2)o1 (stereo not drawn)	Rv3671c protease 77.9 (no result: Mtb hypoxia rep) | Rv3671c confirm inactive
O=C(NC1CCN(C(=O)c2cccc([N+](=O)[O-])c2)CC1)c1ccccc1	Rv3671c protease 144.3 | Rv3671c confirm inactive
Nc1cc(C(=O)O)c(N)c2c1C(=O)c1ccccc1C2=O	Rv3671c protease 61.5, FadD28 FP inh 8.3 | Rv3671c confirm 52.0
CCOC(=O)C1CCCN(C(=O)C2c3ccccc3Oc3ccccc32)C1 (stereo not drawn)	Mtb UGM inh 23.3, Rv3671c protease 59.9, FadD28 FP inh 10.1 | Rv3671c confirm inactive
COC(CNC(=O)c1cc(Sc2nnc(C)s2)nc2ccccc12)OC	none
Cc1ccc(NC(=O)C(C)OC(=O)c2ccc(Cl)nc2)cc1S(=O)(=O)N1CCOCC1 (stereo not drawn)	none
Cc1n[nH]c(=O)c2c(NC(=O)CSc3nc4ccccc4c(=O)n3CCCOC(C)C)oc(C)c12	Rv3671c protease 91.9 (no result: Mtb hypoxia rep) | Rv3671c confirm inactive
N#CCC(=O)Nc1ccc(C(=O)OCC(=O)Nc2ccccc2Sc2ccccc2)cc1	Rv3671c protease 81.5 | Rv3671c confirm inactive
Cc1cc(C)c(-c2cc(NC(=O)COC(=O)c3ccc(NC(=O)CC#N)cc3)n(-c3ccccc3)n2)cc1C	Rv3671c protease 41.8 | Rv3671c confirm inactive
CCc1sc(NC(C)=O)nc1-c1ccccc1	none
CCC(C)OC(=O)n1ccc(C(=O)Nc2nccs2)n1 (stereo not drawn)	Rv3671c protease 54.9 | Rv3671c confirm 49.4
Cc1ccc2nc(-c3ccccc3C)oc(=O)c2c1	Rv3671c protease 62.4 | Rv3671c confirm 75.2
CC(CC(=O)Nc1cc(C)ccn1)=NNC(=O)c1ccc(C(C)(C)C)cc1	none (no result: Mtb UGM inh, RecA splice inh, Rv3671c protease, Mtb bLac sens, FadD28 FP inh)
Cc1ccccc1-c1cc(=O)c2c(O)cccc2o1	none
O=C(N/N=C/c1c(O)ccc2ccccc12)Nc1ccccc1	Rv3671c protease 40.3 (no result: Mtb hypoxia rep, FadD28 FP inh) | Rv3671c confirm 56.3
Cc1nnc(N(Cc2ccco2)C(=O)c2ccc(C#N)cc2)s1	none (no result: Mtb hypoxia rep)
CCOC(=O)c1oc2cc(O)ccc2c(=O)c1-c1ccccc1OC	none
Cc1cc(OCC(=O)NNC(=O)c2cccc(F)c2)ccc1Cl	none (no result: RecA splice inh)
COc1ccc(OC)c(-c2c3cc(O)c(=O)cc-3oc3cc(O)c(O)cc23)c1	Rv3671c protease 62.7, FadD28 FP inh 101.9 (no result: Mtb hypoxia rep, RecA splice inh) | Rv3671c confirm 76.3
CCNc1ccc2noc3c2c1C(=O)c1ccccc1-3	Mtb UGM inh 11.8, Rv3671c protease 129.8, FadD28 FP inh 52.0 | Rv3671c confirm 126.0
